We go through 40 compounds from PubChem BioAssay (NCATS).

Results filed as inconclusive are left out. Unmarked numbers belong to inactive results. Active and inactive are the calls of the source. Calls follow the shape of the dose curve; as a rule, active = well fitted curve in the direction sought with a large enough effect; inconclusive = small, poorly fitted or top-dose-only effect, or another doubt; inactive = no such curve, though single readings can be large or run the other way.
% is scaled to controls: 0 for no effect and ±100 for the full control effect; potency is read from the fitted curve at half-maximal effect.

The nature of the assay: qHTS Assay for Identifying Gametocytocidal Compounds (AID 743244).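 As to max response: actives lower the fluorescent signal which means gametocytes are killed.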 To be noted: P. falciparum 3D7 stage III-V gametocytes, alamarBlue, 72 h; max response: hits give low values. An excerpt: Malaria cases and deaths have dropped 50% in 29 countries since 2000 due to the combined effects of long-lasting insecticidal bednets, indoor residual spraying, and artemisinin-based combination therapies (ACTs). This success has raised hopes for malaria eradication and consequently stimulated interest in developing new reagents that block gametocyte transmission such as novel and safe gametocytocidal drugs. However, previous drug development efforts have focused primarily on the asexual parasites that cause symptoms, but not malaria transmission. Consequently, patients can remain infectious for weeks after the clearance of asexual parasites and clinical symptoms. To be transmitted from person to person via a mosquito, the parasites must switch from asexual to sexual development and produce male and female gametocytes. Malaria gametocytes consist of five stages (I, II, III, IV and V). The late stage gametocytes (III, IV and V) are difficult to be cultured in vitro and the long lifespan of mature gametocytes allows them being transmitted from host to mosquitoes unless they are completely eliminated by gametocytocidal agents. To identify gametocytocidal compounds which are capable of killing late stage P. falciparum gametocytes, a high throughput gametocyte viability assay was employed. This assay uses oxidoreduction indicator, alamarBlue, as a general measure of metabolic activity of gametocytes. Within live cells, the nonfluorescent resazurin is reduced to resorufin, a bright red fluorescence dye. Fluorescence decreases upon treatment of gametocytocidal compounds. P. falciparum gametocyte (3D7 strain) was used in this study.
The 1536-well gametocycidal viability assay was based on the previous method of Tanaka et al. Stage III-V gametocytes were tested against three compound libraries, including 4265 compounds from NCGC pharmaceutical collection, 400 from Malaria Box library, and 550 from an internal collection of kinase inhibitors. Briefly, 2.5 ul/well incomplete medium was dispensed into each well of 1,536-well plates using the Multidrop Combi followed by 23 nl compound transferring using the NX-TR Pintool (WAKO Scientific Solutions, San Diego, CA). Then, 2.5 ul/well of gametocytes was dispensed with a seeding density of 20,000 cells/well using the Multidrop Combi. The assay plates were incubated for 72 h at 37C with 5% CO2. After addition of 5 ul/well of 2X AlamarBlue dye (Life Technologies, cat. no. DAL1100), the plates were incubated for 24 h at 37C with 5% CO2 and then were read in a fluorescence detection mode (Ex = 525 nm, Em = 598 nm) on a ViewLux plate reader (PerkinElmer).
On the technique in general: qHTS replaces the single test concentration by a dilution series.
For the compound `Cc1cccc(C)c1NC(=O)CN1CCCC1`, the max response is 20.5%. Turning to `N/C(=N\N=C\c1ccc(Cl)cc1)N/N=C/c1ccc(Cl)cc1`, the max response is 0.563%. As for `COP(=O)(OC)OC(c1ccc(Cl)cc1)P(=O)(OC)OC` (stereo not given), the max response was 0.577%.

In the case of `c1ccc(-c2nc[nH]c2-c2ccccc2)cc1`, the max response was -4.96%. Regarding `CCCCCCCCCCCCCCCC(=O)O`, the max response was 2.07%.

For `NCc1ccccc1Sc1ccccc1CO`, the max response is -6.07%. Turning to `CCCCCCCC/C=C\CCCCCCCCN`, the max response is -6.53%. `O=C(Nc1cccc(C2=NCCN2)c1)Nc1cccc(C2=NCCN2)c1`: the max response is -7.84%. Turning to `CC(=O)OC[C@H]1O[C@@H](n2ncc(=O)[nH]c2=O)[C@H](OC(C)=O)[C@@H]1OC(C)=O`, the max response was 13.3%. Turning to `OC[C@H]1O[C@@H](Oc2ccc(O)cc2)[C@H](O)[C@@H](O)[C@@H]1O`, the max response was 0.374%. Regarding `CC(=O)NC(=O)c1ccccc1O`, the max response is -9.03%.

In the case of `NC(=O)c1ccccc1O`, the max response is -5.71%. As for `CC(C)(C)CC(C)(C)c1ccc(O)c(-n2nc3ccccc3n2)c1`, the max response is -5.06%.

Take `Cc1cc(NS(=O)(=O)c2ccc(N)cc2)nc(C)n1`: the max response is 18.7%. With `CCCCOC(=O)CC(CC(=O)OCCCC)(OC(C)=O)C(=O)OCCCC`, the max response was 2.63%. For the compound `COc1cc(C(=S)N2CCOCC2)ccc1O`, the max response is 19.6%. Take `O=C(N/N=C/c1ccc([N+](=O)[O-])o1)c1ccc(O)cc1`: the Potency was 1120 nM (active).

For the compound `CCOC(=O)[C@@](C)(N)Cc1ccc(O)c(O)c1`, the max response is 1.03%.

For the compound `C=C1c2cccc(O)c2C(O)=C2C(=O)[C@]3(O)C(O)=C(C(N)=O)C(=O)[C@@H](N(C)C)[C@@H]3[C@@H](O)[C@H]12`, the max response is -4.37%. `N#C/C(=C1\SCC(c2ccccc2Cl)S1)n1ccnc1` (stereo not given): the max response is 17.4%. For `CCCCC(CC)COC(=O)/C=C/c1ccc(OC)cc1` (stereo not given), the max response was 11.8%. The same measure, in the same setting: next, `CCOC(=O)C(C#N)=C(c1ccccc1)c1ccccc1`: -6.54%; `CN1CCC[C@@H]1CCO[C@](C)(c1ccccc1)c1ccc(Cl)cc1`: -0.809%. With `CC1(COc2ccc(CC3SC(=O)NC3=O)cc2)CCCCC1` (stereo not given), the max response was 2.09%. As to `Cl/C(=C\n1cncn1)c1ccc(Cl)cc1Cl`, the max response is -6.68%. On to `Cc1cccc(C)c1NC(=O)c1ccccc1C(=O)O`, for which the max response is -7.1%. For the compound `CCOC(=O)c1ccc(N)cc1`, the max response is 11.9%. Consider `CN1CCN(c2cc3c(cc2F)c(=O)c(C(=O)O)cn3-c2ccc(F)cc2)CC1`, for which the max response is -4.31%. Turning to `CC(=O)Nc1ncc([N+](=O)[O-])s1`, the max response was -10.1%. As to `CCCCc1cc2ccccc2c(OCCN(C)C)n1`, the max response was -5.86%.

As to `CCNC(=O)/C=C/c1cccc(Br)c1`, the max response was 3.79%. On to `CCN(CC)CCNC(=O)c1cc(Br)c(N)cc1OC`, for which the max response was -8.23%. On the same count and under the same terms, for `COc1ccccc1N1CCN(CCCCNC(=O)c2ccc(-c3ccc(C(C)=O)cc3)cc2)CC1` the value was 3.48%.

On to `CC(C)[N+](C)(C)CC(O)COc1cccc2ccccc12` (stereo not given), for which the max response is -10.5%.

With `Nc1nc(Cl)nc2c1ncn2[C@@H]1O[C@H](CO)[C@@H](O)[C@@H]1F`, the max response was 14.9%. Same read-out and setting: next, `CCCCC(CC)CN1CN(CC(CC)CCCC)CC(C)(N)C1` (stereo not given): 4.3%; `O=C(NC1CCN(CCc2c[nH]c3ccccc23)CC1)c1ccccc1`: -6.9%; `CCN[C@@H]1C[C@H](N)[C@@H](OC2OC(CN)=CCC2N)[C@H](O)[C@H]1O[C@H]1OC[C@](C)(O)[C@H](NC)[C@H]1O` (stereo not given in full): 13.5%. With `CCCc1ncc(C[n+]2ccccc2C)c(N)n1`, the max response was 8.25%. In the case of `CNCCc1ccccn1`, the max response was -0.406%.
